Screens from PubChem.
Gli-Sufu antag: Gli-Sufu pathway antagonism; Sufu-KO-LIGHT fibroblasts, Gli luciferase reporter luminescence; inhibition, % at 5 µM; 0.74% of 340,000 active; AID 588413;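 active = inhibition above about 55%, limit read from the data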
Shn3 inh set2: Schnurri-3 reporter inhibition in Clone20 osteoblasts; Clone20 osteoblast Shn3 3'UTR firefly luciferase, 24 h; inhibition, % at 12.5 µM; 0.52% of 360,000 active; AID 588674;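 active = mean inhibition of at least 75% with every replicate also reaching 75%; inconclusive = mean inhibition at least 75% but some replicate below; inactive = mean inhibition below 75%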
Beta apoptosis: beta cell apoptosis inhibition; INS-1E cytokine-induced death, ATP luminescence, 48 h; percent of positive-control rescue, neutral wells zero; 0.8% of 300,000 active; AID 435005; protection from apoptosis, % (no concentration beside the values);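 active = Every replicate reaches about 75%, or at least half do and their mean reaches it too, limit read from the data; inconclusive = At least half of replicates reach the limit but their mean does not; inactive = Under half of replicates reach the limit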;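 note: higher means more ATP so stronger rescue from cytokine killing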
CSC inhib: blocks cancer stem cells; cancer stem cell-like cells viability, luminescence; inhibition, % at 7.5 µM; 1.1% of 300,000 active; in the data active = inhibition above about 75%; inconclusive = no clear call, values can overlap the other calls; tested in HMLE shEcad cells
PAX8 inh HTS: PAX8 transcriptional activity inhibition; inhibition, % at 12.6 µM; 1.2% of 360,000 active; RMG-I TPO-luciferase reporter, SteadyGlo, 24 h;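 active = mean replicate inhibition at least 60% with every replicate also reaching 60%; inconclusive = only one of the two criteria is met; inactive = mean below 60% and not all replicates reaching 60%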;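 note: luciferase light reporting Pax8 driven TPO promoter activity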
Mdm2 MdmX PPI: human Mdm2/MdmX binding inhibition. SaOS-2 split-luciferase Mdm2/MdmX complementation, luminescence. inhibition, % at 8 µM. 3% of 330,000 active. AID 485346;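 active = inhibition of at least 50% at 8 µM in the primary screen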
Target sequence (O15151 whole entry, looked up): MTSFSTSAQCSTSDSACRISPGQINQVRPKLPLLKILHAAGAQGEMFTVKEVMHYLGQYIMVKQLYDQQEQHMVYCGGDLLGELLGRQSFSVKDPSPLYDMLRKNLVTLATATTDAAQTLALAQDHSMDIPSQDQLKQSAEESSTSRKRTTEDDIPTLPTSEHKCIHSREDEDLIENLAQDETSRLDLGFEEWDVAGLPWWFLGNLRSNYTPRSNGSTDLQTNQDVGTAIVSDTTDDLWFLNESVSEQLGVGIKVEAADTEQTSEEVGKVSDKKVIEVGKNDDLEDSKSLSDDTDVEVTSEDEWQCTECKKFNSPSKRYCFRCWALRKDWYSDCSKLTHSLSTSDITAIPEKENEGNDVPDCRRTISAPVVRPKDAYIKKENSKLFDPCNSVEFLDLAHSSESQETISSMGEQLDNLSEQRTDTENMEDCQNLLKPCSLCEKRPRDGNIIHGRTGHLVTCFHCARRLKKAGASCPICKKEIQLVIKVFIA
Target sequence (Q00987 whole entry, looked up): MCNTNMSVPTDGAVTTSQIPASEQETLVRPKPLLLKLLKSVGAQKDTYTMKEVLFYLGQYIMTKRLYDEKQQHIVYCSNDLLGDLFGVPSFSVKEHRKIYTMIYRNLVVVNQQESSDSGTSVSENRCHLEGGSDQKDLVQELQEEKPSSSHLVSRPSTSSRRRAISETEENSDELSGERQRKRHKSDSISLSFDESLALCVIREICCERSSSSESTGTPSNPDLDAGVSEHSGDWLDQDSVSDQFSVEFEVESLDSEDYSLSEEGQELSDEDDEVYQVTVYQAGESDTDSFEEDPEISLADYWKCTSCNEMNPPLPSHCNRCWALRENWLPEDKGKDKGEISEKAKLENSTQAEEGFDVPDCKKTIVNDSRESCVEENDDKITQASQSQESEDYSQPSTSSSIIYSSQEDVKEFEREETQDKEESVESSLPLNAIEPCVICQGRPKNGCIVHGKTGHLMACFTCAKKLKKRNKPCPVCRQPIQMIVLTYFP
Gli antag conf: confirmation of Gli-SUFU pathway antagonists; Sufu-KO-LIGHT cells, Gli luciferase reporter, luminescence; inhibition, % at 5 µM; AID 602428; 40% of 2,500 active; shares compounds with Gli-Sufu antag;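 active = mean inhibition at 5 µM reaching about 45%, limit read from the data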
Gli cytotox: cytotoxic in Gli-SUFU antagonist counter-screen | shares compounds with Gli-Sufu antag | Sufu-KO-LIGHT cells cytotoxicity, ATP luminescence | cytotoxicity, % at 5 µM | 32% of 2,500 active | AID 651994;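 active = mean cytotoxicity at 5 µM above about 25%, limit read from the data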;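 note: cells exposed to compound overnight for roughly 16 to 18 hours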
Wnt3a cs: Wnt3a reporter inhibition counter-screen. shares compounds with Gli-Sufu antag. Wnt-LIGHT cells, Wnt3a-driven luciferase reporter, luminescence. inhibition, % at 6.25 µM. 20% of 2,500 active;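 active = mean inhibition above about 25%, limit read from the data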
Of the large screens only hits and unclear results are named; the others gave an inactive call (follow-up assays come after a bar, where shown). Rows were chosen to be rich in hits. Some 4% of all compounds tested hit in one or more screens of this group.

Cn1c(=O)[nH]c(=O)c2c1ncn2CCN1CCOCC1	Gli-Sufu antag 92 (no result: PAX8 inh HTS) | Gli antag conf inactive | Gli cytotox inactive | Wnt3a cs inactive
CCCNC(=O)Nc1ccc2c(c1)OC[C@H](C)N(Cc1cncnc1)C[C@@H](C)[C@@H](OC)CN(C)C2=O	none (no result: Gli-Sufu antag, Shn3 inh set2, Beta apoptosis, CSC inhib, Mdm2 MdmX PPI)
COc1ccc(NC(=S)NC(NC(=O)c2cccc(C)c2)C(Cl)(Cl)Cl)c([N+](=O)[O-])c1 (stereo not drawn)	none
CCOC(=O)c1c(C)n(C)c2ccc(OCC(O)CNC(CC)CO)cc12 (stereo not drawn)	none (no result: PAX8 inh HTS)
Cc1ccccc1NC(=O)NCCCCc1ccccc1	Gli-Sufu antag 96 | Gli antag conf inactive | Gli cytotox inactive | Wnt3a cs inactive
C[C@@H]1CCCCO[C@H](CN(C)C(=O)NC2CCCCC2)[C@H](C)CN([C@@H](C)CO)C(=O)c2cc(NC(=O)Nc3cccc4ccccc34)ccc2O1	none (no result: Gli-Sufu antag, Shn3 inh set2, Beta apoptosis, CSC inhib, Mdm2 MdmX PPI)
Nc1ccc(Oc2ccc([N+](=O)[O-])cc2[N+](=O)[O-])cc1	none (no result: PAX8 inh HTS)
Cc1cnc(C=NNC(N)=S)c2cccc(N)c12	none (no result: Beta apoptosis, CSC inhib, Mdm2 MdmX PPI)
CCCNC(=O)N(C)C[C@@H]1Oc2ncc(C3=CCCC3)cc2C(=O)N([C@@H](C)CO)C[C@@H]1C	none (no result: Gli-Sufu antag, Shn3 inh set2, Beta apoptosis, CSC inhib, Mdm2 MdmX PPI)
CCCOc1ccc(Br)cc1CSC(=N)N	Gli-Sufu antag 61, Beta apoptosis 99 | Gli antag conf 56 | Gli cytotox 27 | Wnt3a cs inactive
COc1ccc(NS(=O)(=O)c2ccc3c(c2)N(C(C)=O)CC(C)S3)c(OC)c1 (stereo not drawn)	none | Gli antag conf inactive | Gli cytotox inactive | Wnt3a cs inactive
O=C(Cc1ccc(S(=O)(=O)N2CCOCC2)s1)Oc1ccc(F)cc1	Gli-Sufu antag 96 | Gli antag conf inactive | Gli cytotox inactive | Wnt3a cs inactive
C=CCNCC(=O)N1N=C(c2ccc3ccccc3c2)CC1c1ccc(OC)cc1 (stereo not drawn)	none
Cc1nc2ccccc2nc(C)c1=NOCc1cccc(F)c1	Gli-Sufu antag 66 | Gli antag conf inactive | Gli cytotox inactive | Wnt3a cs inactive
Cc1ccc(-c2csc(NC(=O)c3c(C)noc3C)n2)s1	Beta apoptosis 124 (no result: PAX8 inh HTS) | Gli antag conf 64 | Gli cytotox 34 | Wnt3a cs inactive
CC(=O)C1=C(C)NC(SCC(N)=O)=C(C#N)C1c1ccco1 (stereo not drawn)	none
COc1ccc(C)cc1-n1c(=O)c2ccccc2c2ccccc2c1=O	none (no result: Beta apoptosis, CSC inhib, Mdm2 MdmX PPI)
CS(=O)(=O)Nc1ccc2c(c1)[C@H]1C[C@@H](CC(=O)N3CCCCC3)O[C@H](CO)[C@H]1O2	none (no result: Gli-Sufu antag, Shn3 inh set2, Beta apoptosis, CSC inhib, Mdm2 MdmX PPI)
O=C(C1CCC1)N1CC[C@@H]2[C@H](CO)Nc3ccc(-c4cccc(F)c4)cc3[C@@H]21	none (no result: Gli-Sufu antag, Shn3 inh set2, Beta apoptosis, CSC inhib, Mdm2 MdmX PPI)
COc1ccc(Cl)cc1NC(=O)CCc1nnc2ccc(N3CCN(C)CC3)nn12	Gli-Sufu antag 60 | Gli antag conf inactive | Gli cytotox inactive | Wnt3a cs inactive
C[C@@H]1CN([C@@H](C)CO)C(=O)c2cc(NC(=O)C3CCCCC3)ccc2O[C@@H](C)CCCCO[C@@H]1CN(C)S(=O)(=O)c1ccc(Cl)cc1	none (no result: Gli-Sufu antag, Shn3 inh set2, Beta apoptosis, CSC inhib, Mdm2 MdmX PPI)
CC(C)C#Cc1cnc2c(c1)C(=O)N([C@@H](C)CO)C[C@H](C)[C@H](CN(C)C(=O)c1ccccc1F)O2	none (no result: Gli-Sufu antag, Shn3 inh set2, Beta apoptosis, CSC inhib, Mdm2 MdmX PPI)
